Results filed as inconclusive are left out. Values without a mark were called inactive. The call rests on the fitted dose curve; in most records, active means well fitted inhibition curve with a large enough effect; inconclusive means small, poorly fitted or top-dose-only effect; inactive means no such curve, though single readings can be large or run the other way.
Target: Retinaldehyde dehydrogenase 3 (Homo sapiens) (UniProt P47895)
Assay: qHTS for Inhibitors of the Aldehyde Dehydrogenase Family (ALDH1A3) Primary screen (AID 2061315);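 further: plate controls were DMSO vehicle for no effect and reference inhibitor for full effect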
Conditions: ALDH inhibition qHTS; series mostly up to 56 µM; activity change, negative = inhibition: at the top concentration

| Compound | activity change, negative = inhibition [%] |
| --- | --- |
| CN(C)C(=O)c1ccc(-c2cc[nH]c(=O)c2N)cc1 | -5.17 |
| Cc1noc(Nc2sc3c(c2-c2nc4ccccc4s2)CCNC3)n1 | -7.02 |
| Nc1c(-c2ccccc2)cc[nH]c1=O | -3.86 |
| O=C1COc2cc([S+](=O)([O-])Nc3ccc(Cl)c(Cl)c3)c(Cl)cc2N1 | -0.871 |
